This is an account of results in PubChem BioAssay (EPA / NIEHS).

Molecules are shown by their SMILES. Some compounds were tested as several samples or in several runs, with calls that do not always agree. Activity calls are given as the source filed them. The calls were made as follows: active = hit-call score of the fitted dose curve at least 0.9, where 1 is the maximum; inactive = score below 0.9.

Read-out in the assay: Thrombomodulin, THBD (gene 7056)
Nature of the assay: BSK_LPS_Thrombomodulin: BioMAP Diversity Plus: LPS Assay for Thrombomodulin Biomarker Activity (AID 2284296). The conditions noted are these: primary human HUVEC with PBMC. As to the method: BSK_LPS is a cell-based, multiplexed-readout assay that uses umbilical vein endothelium and peripheral blood mononuclear cells, a human vascular primary cell co-culture, with measurements taken at 24 hours after chemical dosing in a 96-well plate.BSK_LPS_Thrombomodulin is an assay component measured in the BSK_LPS assay. It measures Thrombomodulin antibody related to regulation of gene expression using ELISA technology.Data from the assay component BSK_LPS_Thrombodulin was analyzed at the endpoint, BSK_LPS_Thrombomodulin, in the positive analysis fitting direction relative to DMSO as the negative control and baseline of activity. Using a type of binding reporter, gain or loss-of-signal activity can be used to understand protein changes. To generalize the intended target to other relatable targets, this assay endpoint is annotated to the 'gpcr' intended target family, where the subfamily is 'rhodopsin-like receptor'.
The levels of cell surface (or secreted, indicated by the prefix "s") biomarker endpoints were measured by ELISA. Overt cytotoxicity to cells in confluent adherent cultures (all systems other than the BT system) was assessed by measuring total protein levels using sulforhodamine B (SRB) staining in parallel cultures at the time of biomarker measurements, indicated as SRB endpoints. For proliferation assays for adherent cell types, individual cell types are cultured at sub-confluence and relative cell numbers quantified by SRB staining at time points optimized for each system (48 h: 3C and CASM3C systems; 72 h: BT and HDF3CGF systems; 96 h: SAg system). SRB was performed by staining cells with 0.1% SRB after fixation with 10% TCA and reading wells at 560 nm.Viability and proliferation of PBMC (T cells) was quantified by Alamar Blue reduction for the SAg and BT systems. For PBMC viability (referred to as PBMC Cytotoxicity within the assay endpoint names), cells were plated (75,000/well in a 96-well plate) and then chemical samples added for 1 h before addition of activators, SEB and TSST-1 (20 ng/mL final concentration each). Cells were incubated for 90 h. Then, Alamar Blue (20 uL/well) (Invitrogen, Cat DAL1100) was added for 6 h, and the plates were read with a fluorescence microplate reader at 546/580 nm (excitation/emission). For PBMC proliferation, cells were plated and activated as above but incubated for only 16 h prior to addition of Alamar Blue. Plates were read after 6 h.
Regarding `C=C[Si](OC(C)=O)(OC(C)=O)OC(C)=O`, the outcome was inactive. As to `CCOC(=O)c1ccccc1C(=C1C=C(Br)C(=O)C(Br)=C1)c1cc(Br)c(O)c(Br)c1`, the AC50 (as a rule, the midpoint of the concentration-response curve, whichever way the signal moves) is 10.3 µM (active) and the outcome was inactive. With `CCO[Si](C)(OCC)OCC`, the result was inactive. For the compound `Nc1ccc(N)c(Cl)c1`, the outcome was inactive. Take `O=C1CCCN1CCO`: the result was inactive.

On to `O=C(c1ccc(O)cc1)c1ccc(O)cc1O`, for which the outcome was inactive. Still for that read-out and setting: in the case of `CN1C(=O)N(C)C(O)C1O` (stereo not given) it was “inactive”; in that of `CCCCC(CC)COCC1CO1` (stereo not given), “inactive”.

For the compound `CO[Si](OC)(OC)c1ccccc1`, the result was inactive.
